Columns and labels:
Conditions in all cases: concentration: 1 μM, replicates: in singlicate; n = 1
JNK3 = test system: T1, JNK3
T1 construct: gene MAPK10

KIT-autoinhibited = test system: KIT-autoinhibited
KIT = test system: KIT
LATS1 = test system: LATS1
LATS2 = test system: LATS2
LCK = test system: LCK
LIMK1 = test system: LIMK1
LIMK2 = test system: LIMK2
LKB1 = test system: T2, LKB1
T2 construct: gene STK11

LOK = test system: T3, LOK
T3 construct: gene STK10
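Also: KINOMEscan kinase panel screen.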

| SMILES | %Inh (JNK3) [%] | %Inh (KIT-autoinhibited) [%] | %Inh (KIT) [%] | %Inh (LATS1) [%] | %Inh (LATS2) [%] | %Inh (LCK) [%] | %Inh (LIMK1) [%] | %Inh (LIMK2) [%] | %Inh (LKB1) [%] | %Inh (LOK) [%] |
| --- | --- | --- | --- | --- | --- | --- | --- | --- | --- | --- |
| COc1nccc(-c2c(-c3ccc(F)cc3)ncn2CCCN2CCOCC2)n1 [SB-282852] | 51 | 20 | 0 | 0 | 27 | 25 | 0 | 0 | 0 | 45 |
| CS(=O)(=O)CCNCc1nc(-c2ccc3ncnc(Nc4ccc5c(cnn5Cc5ccccc5)c4)c3c2)cs1.Cl.Cl [GW569716] | 4 | 0 | 6 | 0 | 0 | 9 | 0 | 0 | 0 | 0 |
| Cl.Cl.Cl.N#Cc1ccc(CCNc2nccc(-c3cccc(CN4CCNCC4)c3)n2)cc1 [GSK2137462] | 22 | 0 | 29 | 15 | 36 | 12 | 18 | 38 | 1 | 0 |
| COc1ccc(-c2coc3ccc(-c4nnc(C)o4)cc23)cc1 | 0 | 0 | 1 | 0 | 0 | 0 | 0 | 0 | 5 | 0 |
| CS(=O)(=O)CCNCc1nc(-c2ccc3ncnc(Nc4ccc(OCc5ccccc5)c(Cl)c4)c3c2)cs1.Cl [GW582764] | 0 | 0 | 1 | 0 | 0 | 17 | 0 | 0 | 0 | 0 |
| COc1cccc(CNC(=O)NC2CCN(c3ccnc(Nc4ccc(F)cc4)n3)C2)c1 (stereo not shown) [GSK1379723] | 11 | 0 | 23 | 10 | 0 | 11 | 3 | 0 | 0 | 0 |
| Cc1cccc2c(-c3ccncn3)c(-c3ccc(F)cc3)nn12 [GW515532] | 74 | 0 | 6 | 0 | 11 | 17 | 0 | 0 | 0 | 0 |
| O=C(Nc1n[nH]c2cc(-c3ccsc3)ccc12)C1CC1 [SB-732932] | 30 | 0 | 56 | 2 | 15 | 0 | 0 | 0 | 0 | 3 |
| COc1ccc(Nc2nccc(N3CCC(NC(=O)c4cc5ccccc5s4)C3)n2)cc1 (stereo not shown) [GSK1379738] | 10 | 0 | 7 | 0 | 1 | 16 | 8 | 17 | 0 | 0 |
| O=C1NC(=O)C(c2ccc(Cl)cc2)=C1Nc1ccc(O)cc1 [SB-340867] | 0 | 0 | 0 | 17 | 0 | 5 | 11 | 0 | 13 | 0 |
| COC(=O)c1cccc(NC(=O)NC2CCN(c3ccnc(Nc4ccc(OC)cc4)n3)C2)c1 (stereo not shown) [GSK1379746] | 0 | 0 | 44 | 0 | 0 | 11 | 0 | 3 | 0 | 0 |
| Cc1ccc(NC(=O)Nc2ccc(Cl)cc2)cc1-c1ccc(C(=O)Nc2ccncc2)cc1 [GSK1398472] | 1 | 4 | 99.9 | 2 | 0 | 60 | 28 | 67 | 0 | 35 |
| O=C(Nc1n[nH]c2nc(-c3cccs3)c(Br)cc12)C1CC1 [SB-735297] | 9 | 0 | 5 | 11 | 3 | 16 | 26 | 0 | 0 | 18 |
| COC(=O)c1cccc(NC(=O)NC2CCN(c3ccnc(Nc4ccc(F)cc4)n3)C2)c1 (stereo not shown) [GSK1379725] | 17 | 0 | 44 | 0 | 0 | 0 | 0 | 0 | 0 | 0 |
| Cc1ccc(NC(=O)Nc2ccc(Cl)c(C(F)(F)F)c2)cc1-c1ccc(C(=O)Nc2ccncc2)cc1 [GSK1398470] | 0 | 45 | 99.5 | 0 | 15 | 57 | 28 | 14 | 6 | 65 |
| O=C(Nc1n[nH]c2nc(-c3cccs3)c(Br)cc12)C1CCCC1 [SB-743341] | 46 | 13 | 36 | 20 | 0 | 38 | 2 | 15 | 0 | 26 |
| CNC(=O)c1ccc(C)c(-n2c(C)cc(OCc3ccc(F)cc3F)c(Br)c2=O)c1 | 100 | 0 | 0 | 0 | 0 | 1 | 0 | 0 | 0 | 0 |

| SMILES | %Inh (JNK3) [%] | %Inh (KIT-autoinhibited) [%] | %Inh (KIT) [%] | %Inh (LATS1) [%] | %Inh (LATS2) [%] | %Inh (LCK) [%] | %Inh (LIMK1) [%] | %Inh (LIMK2) [%] | %Inh (LKB1) [%] | %Inh (LOK) [%] |
| --- | --- | --- | --- | --- | --- | --- | --- | --- | --- | --- |
| Cc1ccc(NC(=O)Nc2ccccc2F)cc1-c1ccc(C(=O)Nc2ccncc2)cc1 [GSK1398477] | 0 | 5 | 99.6 | 0 | 2 | 68 | 36 | 15 | 0 | 33 |
| CC(=O)c1cccc(NC(=O)NC2CCN(c3ccnc(Nc4ccc(F)cc4)n3)C2)c1 (stereo not shown) [GSK1379710] | 22 | 4 | 49 | 0 | 2 | 12 | 11 | 22 | 23 | 0 |
| CNc1cc(-c2ccc3c(N)n[nH]c3c2)nc(N)n1 [GSK2224810] | 0 | 0 | 19 | 0 | 20 | 0 | 0 | 9 | 0 | 0 |
| COc1cccc(C2=C(Nc3cc(Cl)c(O)c(Cl)c3)C(=O)NC2=O)c1 [SB-390767] | 15 | 0 | 0 | 1 | 0 | 0 | 31 | 0 | 0 | 0 |
| CCCCc1nn2ncccc2c1-c1ccnc(NC2CC2)n1 [GW684374] | 82 | 0 | 67 | 0 | 0 | 17 | 33 | 34 | 0 | 0 |
| c1ccc(-c2ccnc3[nH]ccc23)cc1 [SB-693578] | 11 | 0 | 1 | 0 | 53 | 7 | 6 | 0 | 0 | 0 |
| FC(F)(F)c1ccccc1-c1cc(-c2c[nH]nc2-c2ccccn2)ccn1 [GW679396] | 40 | 0 | 3 | 0 | 0 | 17 | 0 | 0 | 11 | 0 |
| Cn1cncc1C(=O)NC1CCN(c2ccnc(Nc3ccc(F)cc3)n2)C1 (stereo not shown) [GSK1379717] | 13 | 0 | 17 | 25 | 0 | 4 | 0 | 2 | 0 | 0 |
| Nc1nccc(-c2c(-c3ccc(F)cc3)ncn2C2CCN(Cc3ccccc3)CC2)n1 [SB-219980] | 95.4 | 0 | 0 | 13 | 0 | 0 | 13 | 0 | 36 | 18 |
| COc1ccc2cc(-c3nc(-c4ccccc4C(C)C)[nH]c3-c3ccncc3)ccc2c1 [SB-660566] | 44 | 0 | 0 | 0 | 0 | 11 | 8 | 0 | 0 | 61 |
| CNCc1ccc2nc(NC(=O)c3ccc(C(C)(C)C)cc3)cn2c1 | 14 | 20 | 69 | 2 | 6 | 2 | 5 | 0 | 31 | 0 |
| CS(=O)(=O)Cc1ccc(Nc2nccc(-c3c(-c4cccc(NC(=O)C5CCCCC5)c4)nn4ncccc34)n2)cc1 [GSK350559] | 36 | 14 | 88 | 0 | 48 | 23 | 22 | 14 | 0 | 81 |
| Cc1ccccc1Cn1ccn2c(=O)cc(N3CCOCC3)nc12 [GSK2269905] | 1 | 1 | 14 | 0 | 0 | 16 | 18 | 0 | 0 | 0 |
| Fc1ccc(-c2nn3cccc(F)c3c2-c2ccncc2)cc1 [GW475620] | 97.4 | 0 | 3 | 12 | 0 | 18 | 0 | 0 | 0 | 8 |
| COC(=O)C(NC(=O)NC1CCN(c2ccnc(Nc3ccc(F)cc3)n2)C1)c1ccccc1 (stereo not shown) [GSK1379712] | 0 | 5 | 29 | 13 | 5 | 18 | 17 | 10 | 15 | 0 |
| CC(C)c1cc(-c2ccc3c(N)n[nH]c3c2)nc(N)n1 [GSK2250882] | 8 | 0 | 9 | 0 | 0 | 9 | 0 | 0 | 14 | 0 |
| O=c1cc(N2CCOCC2)nc2n(Cc3cccc(Cl)c3Cl)c3ccccc3n12 [GSK2299009] | 3 | 0 | 36 | 0 | 16 | 43 | 4 | 24 | 8 | 0 |

Source: publication PMC5540273 (PLoS ONE, 2017)
